# Results filed as inconclusive are left out. Activity calls are given as the source filed them. Calls come from the whole dose curve; as a rule, active = well fitted cell-killing curve with a large enough effect; inconclusive = small, poorly fitted or top-dose-only effect, or effect the other way; inactive = flat fitted curve, though single readings scatter.
# Experiment: qHTS assay for cell viability of the p53RE-bla HCT-116 cell line (AID 743292); note: nearly all actives have a fitted effect of over 55% in size
# Details: p53RE-bla HCT-116 viability, ATP luminescence, 16 h; series mostly up to 95 µM; activity change, negative = cytotoxicity: at the top concentration
# Excerpt: U.S. Tox21 Program National Center for Advancing Translational Sciences [NCATS] NIH Chemical Genomics Center [NCGC] U.S. Environmental Protection Agency [EPA] National Institutes of Environmental Health Sciences [NIEHS] National Toxicology Program [NTP] U.S. Food and Drug Administration [FDA] Tox21 Assay Overview: The CellTiter-Glo Luminescent Cell Viability Assay (Promega, Madison, WI) is a homogeneous method to determine the number of viable cells in culture based on quantitation of the ATP present, which signals the presence of metabolically active cells. This cell viability assay was used to screen environmental chemicals in the CellSensor p53RE-bla HCT-116 cell line (Invitrogen).
# Tox21 Assay Protocol Summary: Cell viability after compound treatment was measured using a luciferase-coupled ATP quantitation assay (CellTiter-Glo viability assay, Promega, Madison, WI) in CellSensor p53RE-bla HCT-116 cell line (Invitrogen). Total intracellular ATP content corresponds to the number of metabolically competent cells after compound treatment. The cells were dispensed at 4,000 cells/5 uL/well in 1,536-well white/solid bottom assay plates using a Flying Reagent Dispenser (Aurora Discovery, San Diego, CA). The cells were incubated for 5 h at 37 C, followed by the addition of 23 nL of compounds dissolved in DMSO, positive controls or DMSO only using a pintool work station (Kalypsys, San Diego, CA). The assay plates were incubated for 16 h at 37 C, followed by the addition of 5 uL/well of CellTiter-Glo reagent. After 30 min incubation at room temperature, the luminescence intensity of the plates was measured using a ViewLux plate reader (PerkinElmer, Shelton, CT).
# % is set by controls: 0 for no effect and ±100 for the full control effect; potency is the fitted concentration of half-maximal effect.
Compound,"activity change, negative = cytotoxicity",Potency
CO[Si](CCCOCC1CO1)(OC)OC (stereo not given),2.11% (inactive),–
CCOCCOCCOCCO,6.71% (inactive),–
CC(C)(C)[C@H](O)[C@H](Cc1ccc(Cl)cc1)n1cncn1,–,inactive
Cc1c(Cl)cccc1Cl,4.56% (inactive),–
CCCCCCCCCCCCCCCCCC#N,1.86% (inactive),–
CO[Si](CCCNCCN)(OC)OC,2.97% (inactive),–
CCCCCCCC(=O)OC,-6.41% (inactive),–
CC1(C)CC(OC(=O)CCCCCCCCC(=O)OC2CC(C)(C)NC(C)(C)C2)CC(C)(C)N1,-7.78% (inactive),–
CCO[Si](CCC#N)(OCC)OCC,-7.36% (inactive),–
C[Si](Cl)(Cl)c1ccccc1,-4.11% (inactive),–
Cn1sccc1=O,-0.128% (inactive),–
NCCCCCCCCCCCC(=O)O,-7.8% (inactive),–
CCCCCCCCCCCCCCCCN(C)C,3.6% (inactive),–
CCOCCOCCOC(C)=O,3.34% (inactive),–
O=C(O)CCCCCCCCCCC(=O)O,-4.81% (inactive),–
CC1=CC2C3CC(C=C3C)C2C1 (stereo not given),-13% (inactive),–
CC(=O)Nc1ccc(N=Nc2cc(C)ccc2O)cc1,0.134% (inactive),–
CC(C)Cc1c(C(=O)O)c(C(F)F)nc(C(F)(F)F)c1C1=NCCS1,-14.2% (inactive),–
O=S(=O)(O)c1cc(S(=O)(=O)O)c2c(N=Nc3ccccc3)c(O)ccc2c1,2.84% (inactive),–
O=C(O)C1(C(=O)Nc2ccc(Cl)cc2Cl)CC1,-13.7% (inactive),–

Compound,"activity change, negative = cytotoxicity",Potency
CCCN(CCC)c1c([N+](=O)[O-])cc(C(F)(F)F)c(N)c1[N+](=O)[O-],–,50.1 µM (active)
C[Si]1(C)O[Si](C)(C)O[Si](C)(C)O[Si](C)(C)O1,14.8% (inactive),–
Nc1c(N=Nc2ccc(S(=O)(=O)CCOS(=O)(=O)O)cc2)c(S(=O)(=O)O)cc2cc(S(=O)(=O)O)c(N=Nc3ccc(S(=O)(=O)CCOS(=O)(=O)O)cc3)c(O)c12,–,25.1 µM (active)
CCCC/C=C\CCCCCCCCCC=O,1.49% (inactive),–
C1=C/CC/C=C/CC/C=C/CC/1,1.87% (inactive),–
O=c1n(CCO)c(=O)n(CCO)c(=O)n1CCO,-3.48% (inactive),–
COCCOCCOCCO,23.2% (inactive),–
CCCCN(CCCC)CCCC,-11.9% (inactive),–
C=CCCCCCCCCCC,-2.81% (inactive),–
CC(C)=CCC[C@@H](C)[C@H]1CC[C@@]2(C)C3=C(CC[C@]12C)[C@@]1(C)CC[C@H](O)C(C)(C)[C@@H]1CC3,-3.46% (inactive),–
O=c1[nH]sc2ccccc12,-7.28% (inactive),–
CC(=O)OC1CCC(C(C)(C)C)CC1 (stereo not given),-0.965% (inactive),–
CCCCN(CCCC)CCCCCCN(CCCC)CCCC,0.561% (inactive),–
CCCCCCCC/C=C\CCCCCCCCO,8.38% (inactive),–
CS(C)=O,-0.358% [at 65 mM] (inactive),–
CCOc1ccc(NC(=O)OC(C)C)cc1OCC,-0.132% (inactive),–
C[Si](C)(C)N[Si](C)(C)C,-1.85% (inactive),–
Nc1cc(Cl)c(O)c(Cl)c1,-9.71% (inactive),–
CCCCCCCCCc1ccccc1,-2.51% (inactive),–
CCCC/C=C/CCCCO,3.02% (inactive),–

# From PubChem BioAssay (NCATS)
